# An excerpt weighted towards active compounds, which were near 2.4% of everything screened.
# POLB inh – inhibitors of human DNA polymerase beta; Pol beta primer extension/strand displacement, fluorescence kinetic; Potency, µM (series often up to 114 µM), for inactives: top-dose activity change, negative = inhibition, most hits filed as inhibitors; 1.3% of 340,000 active; AID 485314; further: on the % scale 0 is the no-effect control and ±100 the full control effect
#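 Curves were derived by four-parameter Hill fits of normalized qHTS data. The kinetic fluorescent primer-extension read was taken at 0 and 10 min after 50 nM substrate, following a 15 min room-temperature preincubation of 10 nM enzyme with compounds.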
# TDP1 inh – TDP1 (human) enzyme inhibition. recombinant TDP1, AlphaScreen DNA substrate cleavage. Potency, µM (series often up to 130 µM), for inactives: at the highest dose activity change, negative = inhibition, usual class: inhibitors. 0.28% of 350,000 active; further: on the % scale 0 is the no-effect control and ±100 the full control effect; nearly all actives have a fitted effect of over 40% in size
# Target sequence (Q9NUW8 whole entry, looked up): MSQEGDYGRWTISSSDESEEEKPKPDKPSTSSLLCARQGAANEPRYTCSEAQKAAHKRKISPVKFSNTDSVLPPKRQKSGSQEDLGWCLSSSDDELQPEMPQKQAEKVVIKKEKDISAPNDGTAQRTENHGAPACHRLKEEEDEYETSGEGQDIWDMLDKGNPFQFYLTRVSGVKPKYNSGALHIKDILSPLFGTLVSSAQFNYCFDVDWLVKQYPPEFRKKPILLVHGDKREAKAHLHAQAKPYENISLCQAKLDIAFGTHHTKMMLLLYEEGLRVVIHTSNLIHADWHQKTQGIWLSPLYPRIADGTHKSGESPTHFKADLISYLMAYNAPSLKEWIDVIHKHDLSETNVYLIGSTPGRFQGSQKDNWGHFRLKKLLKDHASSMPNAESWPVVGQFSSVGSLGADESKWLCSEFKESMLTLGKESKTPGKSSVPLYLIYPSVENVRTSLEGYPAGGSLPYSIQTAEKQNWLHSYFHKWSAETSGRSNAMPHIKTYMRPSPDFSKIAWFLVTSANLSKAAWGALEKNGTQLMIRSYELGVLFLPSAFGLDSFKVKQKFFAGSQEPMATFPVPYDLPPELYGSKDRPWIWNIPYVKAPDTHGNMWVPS
#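 E. coli-derived human Tdp1, 1 nM final. Cpd preinc 15 min RT; substrate 15 nM final, 5 min RT; AS bead mix 10 ug/ml final, 10 min RT. Signal loss = tyrosine-FITC cleavage. No-enzyme wells = max signal.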
# Pol kappa inh-1 – inhibitors of human DNA polymerase kappa | Potency, µM (doses to about 107 µM), for inactives: top-dose activity, negative = inhibition, actives largely listed as inhibitors | purified Pol kappa, fluorescent DNA synthesis assay, 10 min | Q9UBT6 | 0.53% of 400,000 active; further: on the % scale 0 is the no-effect control and ±100 the full control effect
#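 10 nM Pol kappa was preincubated with compounds for 15 min at room temperature. Reaction started with 50 nM (final) substrate. Fluorescence read kinetically at 0 and 10 min.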
# Pol eta inh-1 – DNA polymerase eta (human) inhibition; Q9Y253; recombinant Pol eta, fluorescent DNA replication assay; Potency, µM (doses to about 114 µM), inactives show at the top dose activity change, negative = inhibition, most hits filed as inhibitors; 1.2% of 390,000 active; AID 588591; further: on the % scale 0 is the no-effect control and ±100 the full control effect
#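 Fluorescent replication assay: 50 nM final substrate added after a 15 min room-temperature compound preincubation with 10 nM enzyme. Signal taken at 0 min and again at 10 min.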
# FEN1 inh – human FEN1 inhibition | 0.35% of 390,000 active | P39748 | Potency, µM (series often up to 114 µM), without a hit: at the top dose activity change, negative = inhibition, hits mostly inhibitors | Recombinant FEN1 flap cleavage, fluorescence, 15 min; further: on the % scale 0 is the no-effect control and ±100 the full control effect; nearly all actives have a fitted effect of over 65% in size
#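 Potency values derive from four-parameter Hill fits of normalized qHTS data. The reaction used 10 nM FEN1 preincubated 15 min at room temperature with compound, then 50 nM DNA substrate, read at 0 and 15 min.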
# POLI inh – DNA polymerase iota (human) inhibition | Q9UNA4 | Pol iota fluorescent replication assay, 10 min | Potency, µM (titrated, usually from 115 µM), for inactives: at the top dose activity, negative = inhibition, hits mostly inhibitors | 1% of 390,000 active | AID 588590
#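 Fluorescent replication assay read twice, at 0 min and 10 min after adding 50 nM (final) substrate. Enzyme (10 nM) and compounds were first incubated 15 min at room temperature; enzyme-free buffer wells were negative controls.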
# Pol kappa inh-2 – confirmation of human DNA polymerase kappa inhibitors | shares compounds with Pol eta inh-1 | purified Pol-kappa, fluorescent strand-displacement substrate | Potency, µM, usual class: inhibitors | 76% of 920 active | AID 720501
# Pol eta inh-2 – confirmation of human DNA polymerase eta inhibitors; shares compounds with Pol eta inh-1; Pol eta primer extension, TAMRA/BHQ fluorescence, 10 min; Potency, µM, usual class: inhibitors; 64% of 2,600 active; AID 720502
# Active calls of the source: *; ? = inconclusive; / = no result shown; [ ] = another dose, or the depositor's remark. The call rests on the fitted dose curve; in most records, active means well fitted curve in the direction sought with a large enough effect; inconclusive means small, poorly fitted or top-dose-only effect, or another doubt; inactive means no such curve, though single readings can be large; an effect the other way counts as inactive or inconclusive. Potency means the concentration at half of the fitted maximal effect.
SMILES,POLB inh,TDP1 inh,Pol kappa inh-1,Pol eta inh-1,FEN1 inh,POLI inh,Pol eta inh-2,others
Cc1ccc(C(=O)c2coc3cc([N+](=O)[O-])c(O)c([N+](=O)[O-])c23)cc1,20µM*,0.0%,?,20µM*,?,?,/,Pol kappa inh-2=?
CC(C)OC(=O)C(C(=O)C(F)(F)F)c1cc(NS(=O)(=O)c2ccc3c4c(cccc24)C(=O)N3)ccc1O (stereo not given),?,/,-27.8%,-19.2%,2.5%,?,/,
NC(=O)COC(=O)c1ccc(S(=O)(=O)NCc2ccco2)cc1,?,15.8µM*,?,35.5µM*,1.7%,14.1µM*,?,
COc1cc2c(cc1OC)-c1cc(Nc3ccc(C(=O)O)cc3)nc(=O)n1CC2,?,/,-27.1%,35.5µM*,-22.9%,?,?,
C/C(=N/Nc1ccc(C(=O)O)cc1)c1ccc2c(c1)Nc1ccccc1S2,/,/,?,17.8µM*,-22.4%,50.1µM*,75.7*,Pol kappa inh-2=37.7*
COc1ccc(C(=O)Nc2nnc(S(=O)(=O)N3CCOCC3)s2)cc1,23.9%,5.4%,3.8%,-13.9%,-2.3%,-10.5%,/,
O=C(O)c1cc(-c2ccco2)nc2cc3ccccc3cc12,11.2µM*,/,79.4µM*,20µM*,-19.1%,?,75.7*,
O=C(CCCn1c(=O)c2sccc2n(CC(=O)NCc2ccco2)c1=O)NCc1ccco1,-0.7%,-3.1%,-9.7%,79.4µM*,3.6%,?,?,
Cc1c(C=O)ccc(N(C)C)c1C,/,/,-2.5%,/,-0.1%,23.3%,/,
O=C(Nc1nnc(CCc2ccccc2)s1)C1CCN(C(=O)c2ccco2)CC1,/,/,-0.7%,/,-5.2%,4.6%,/,
COC(=O)C[C@H]1c2cc(F)ccc2S(=O)(=O)N1C1CC1,/,/,-9.6%,/,-6.1%,26.2%,/,
CC1(C)SC2C(NC(=O)C(NC(=O)N3CCNC3=O)c3ccccc3)C(=O)N2C1C(=O)O (stereo not given),/,-12.4%[56.1 µM],-8.5%[60.1 µM],/,/,/,/,
COc1cc(OC)c2cc(-c3ccncc3)cnc2c1,/,10.7%,-10.9%[19.4 µM],/,/,/,/,
O=C(Nc1ccc([N+](=O)[O-])cc1Cl)c1cc(Br)ccc1O,/,3.8%,-2.9%,/,-5.2%,8.5%,/,
Cc1[nH]c2ccccc2c1/C=N/Nc1cccc(C(=O)O)c1,?,8.7%,?,56.2µM*,-20.1%,?,?,
Cc1ccccc1Nc1c(-c2ccc(Cl)s2)nc2ccccn12,/,0.9%,-5.3%,/,-12.3%,-2.2%,/,
CCOC(=O)COc1ccc2nsnc2c1Cl,1.0%,4.9%,-27.6%,-18.5%,4.5%,5.8%,/,
O=[N+]([O-])c1ccc2c(c1)/C(=C/c1ccc(C=S)cc1)C=C2,/,/,-23.2%,/,-9.7%,9.5%,/,
O=C(N/N=C/c1cc(Cl)cc([N+](=O)[O-])c1O)c1ccccc1NS(=O)(=O)c1cccs1,-4.5%,9.9%,-9.1%,?,-32.8%,?,?,
COC(=O)c1cc(O)c(O)c(O)c1,?,/,-10.9%,-14.5%,?,16.4%,/,
O=C1c2ccccc2C(=O)N1c1noc2ccccc12,/,1.4%,/,/,/,/,/,
O=C(Nc1cc([N+](=O)[O-])ccc1O)c1ccc2c(c1)C(=O)N(Cc1ccco1)C2=O,26.4%,2.0%,50.1µM*,31.6µM*,?,39.8µM*,?,
N#Cc1nc(NCCCCO)nc(Nc2ccccc2)n1,/,9.7%,/,/,/,/,/,
CCOc1cc(CNC(=O)c2ccc3c(c2)nc2n3CCCCC2)ccc1OC,8.3%,8.1%,-15.7%[60.1 µM],-10.3%,13.0%,-3.5%,/,
CC(C)(C)OC(=O)N1CCN(/[N+]([O-])=N/Oc2ccc([N+](=O)[O-])cc2[N+](=O)[O-])CC1,/,/,-15.0%,/,?,29.4%,/,
SMILES,POLB inh,TDP1 inh,Pol kappa inh-1,Pol eta inh-1,FEN1 inh,POLI inh,Pol eta inh-2,others
COc1ccccc1-c1ccc(/C=C2\C=CC(=O)O2)o1,-99.7%,/,35.5µM*,25.1µM*,?,20µM*,53.6*,
Cc1ccc(/C=C2/CNC/C(=C\c3ccc(C)cc3)C2=O)cc1,/,5.6%,4.6%[60.1 µM],/,/,/,/,
Cc1c(P(=S)(c2ccccc2)c2ccccc2)c2ccccc2n1C(=O)NCc1ccc(F)cc1,/,-0.4%,/,/,/,/,/,
Cc1cc(CNC(=O)c2cccc3c2C(=O)c2ccc(-c4ccc(F)cc4OCc4ccccc4)cc2S3(=O)=O)c(C(F)(F)F)o1,/,1.7%,79.4µM*,20µM*,?,39.8µM*,53.6*,
O=C(Nc1ccc(NC(=O)c2ccc(Cl)cc2Cl)cc1)c1ccc2c(c1)OCO2,60.1%,-11.5%,0.6%,-7.2%,4.0%,36.6%,/,
CCCCCCCC1=CC2=C(Cl)C(=O)C(C)(OC(C)=O)C(=O)C2=CO1 (stereo not given),/,-1.9%,/,/,/,/,/,
CSc1nc2c(c(=O)n1Cc1ccccc1)SC(C)C2 (stereo not given),-26.0%,5.6%,-2.4%[60.1 µM],-1.4%,-11.8%,-6.2%,/,
Cc1c(C(=O)N2CCCC2)oc2ccc(Br)cc12,?,1.2%,-41.2%,50.1µM*,8.8%,?,?,
CC(C)Sc1nc2sc3c(c2c2nnc(SCC(=O)NCc4ccco4)n12)CCCC3,-10.9%,5.3%,-17.6%,4.47µM*,-16.9%,?,67.5*,
CC(=O)NN1C(=O)/C(=C/c2ccc(Br)o2)SC1=S,?,?,7.94µM*,3.98µM*,39.8µM*,2.51µM*,?,
COc1ccc(/C=N/Nc2nc(C(=O)O)cs2)cc1,?,/,?,31.6µM*,1.4%,20µM*,?,
CCC1CCc2nc3sc(C(=O)Nc4cccc(C(F)(F)F)c4)c(N)c3cc2C1 (stereo not given),11.9%,/,-4.8%,-4.3%,14.9%,-6.6%,/,
O=C(COC(=O)c1cnccn1)Nc1ncc(Cl)cc1Cl,/,-7.4%,-15.8%,22.4µM*,2.4%,?,?,
COc1ccc(/C=C2\SC(=S)N(CCC(=O)Nc3ccc(C(=O)O)cc3)C2=O)cc1,?,/,-13.4%,?,?,-25.0%,/,

# Screening results deposited in PubChem BioAssay by National Center for Advancing Translational Sciences (NCATS).
